The source of these data is PubChem BioAssay (NCATS).

Results filed as inconclusive are left out. A call without a number means that no potency is given here. Active and inactive are the calls of the source. The call rests on the fitted dose curve; tested in HEK293 reporter line.
Potency means the concentration at half of the fitted maximal effect.

One assay in a line: qHTS for Inhibitors of the Functional Ribonucleoprotein Complex (vRNP) of Lassa (LASV) Arenavirus: LASV Primary Screen - GLuc reporter signal (AID 1347082). Further: nearly all actives have a fitted effect of over 60% in size. As to conditions: LASV minigenome vRNP, Gaussia luciferase reporter; series mostly up to 57.5 µM. Background: Quantitative high-throughput screening tests each substance at several concentrations.
Turning to `Cc1cccc(C)c1NC(=O)C(C)N` (stereo not drawn), the Potency result is “inactive”.
With `C#C[C@]1(OC(C)=O)CC[C@H]2[C@@H]3CCC4=C/C(=N/O)CC[C@@H]4[C@H]3CC[C@@]21CC`, the Potency result was “inactive”.
As to `Oc1ccc(O)cc1`, the Potency entry is “inactive”.
With `CC(C)c1cc2c(cc1S(=O)(=O)O)[C@@]1(C)CCC[C@@](C)(C(=O)O)[C@@H]1CC2`, the Potency entry was “inactive”.
Regarding `O=C(O)c1ccccc1Nc1cc(Cl)ccc1C(=O)O`, the Potency entry is “inactive”.
Still for that read-out and setting: under `CCN(CC)CCOc1ccc(Cc2ccccc2)cc1` stands “inactive”; under `CN1CC(=O)N2[C@H](c3ccc4c(c3)OCO4)c3[nH]c4ccccc4c3C[C@@H]2C1=O`, “inactive”.
In the case of `CCCCCCCC/C=C\CCCCCCCCN`, the Potency entry is “inactive”.
Still for that read-out and setting: next, `CCC(CC)(CC(=O)Nc1cccc(/C=C/c2nc(C3CCC3)cs2)c1)C(=O)O`: “inactive”; `C#CCN(C)Cc1ccccc1`: “inactive”; `c1ccc(CCNc2nc(-c3ccccc3)cs2)cc1`: “inactive”.
Regarding `Cc1ccc(/C(=C\CN2CCCC2)c2ccccn2)cc1`, the Potency result is “inactive”.
As to `CCCCOC(=O)CCCCCCCCC(=O)OCCCC`, the Potency result is “inactive”.
Still for that read-out and setting: next, `Oc1cc(O)c2c(c1)O[C@H](c1ccc(O)c(O)c1)[C@H](O)C2`: “inactive”; `Cc1cccc(OCC(O)CNC(C)(C)C)c1C` (stereo not drawn): “inactive”; `O=C(c1ccc(F)cc1)C1CCN(CCn2c(=S)[nH]c3ccccc3c2=O)CC1`: “inactive”.
On the same count and under the same terms, under `C[N+](C)(C)CCOC(=O)CCC(=O)OCC[N+](C)(C)C` stands “inactive”.
For `C[C@@H]1CCC[C@H](C)N1CCCC(O)(c1ccccc1)c1ccccn1` (stereo partly drawn), the Potency result is “inactive”.
As for `Nc1ccc2c(c1)CN1C(=O)c3ccccc3C1=N2`, the Potency entry was “inactive”.
Same read-out and setting: under `C/C=C(/C(=C/C)c1ccc(O)cc1)c1ccc(O)cc1` stands “inactive”; under `N[C@H](C(=O)O)c1ccc(O)cc1`, “inactive”; under `N/C(=N\N=C\c1ccc(Cl)cc1)N/N=C/c1ccc(Cl)cc1`, “inactive”.
Still for that read-out and setting: next, `CCCCCCCCCCCCCCCCCCOCC(O)CO` (stereo not drawn): “inactive”; `O=C(O)CP(=O)(O)O`: “inactive”.
`C=CCc1cc(OC)c(O)c(C(=O)NCCO)c1`: the Potency result is “inactive”.
Same read-out and setting: next, `C/C=C(/C(=C/C)c1ccc(OC(C)=O)cc1)c1ccc(OC(C)=O)cc1`: “inactive”; `CN(C)c1ccc(C(=C2C=CC(=[N+](C)C)C=C2)c2ccc(N(C)C)cc2)cc1`: 1220 nM (active); `C[C@H]1C[C@H]2[C@@H]3CCC4=CC(=O)C=C[C@]4(C)[C@H]3C(=O)C[C@]2(C)[C@@]1(O)C(=O)CO`: “inactive”.
Still for that read-out and setting: next, `O=C(CCNNC(=O)c1ccncc1)NCc1ccccc1`: “inactive”; `NC(N)=NC(=O)c1nc(Cl)c(N)nc1N`: “inactive”; `CCOC(=O)[C@H](CCc1ccccc1)N[C@@H](C)C(=O)N1C(=O)N(C)C[C@H]1C(=O)O`: “inactive”.
The same measure, in the same setting: next, `CCCCCCc1ccc(O)cc1O`: “inactive”; `CC(O)Cn1cnc2c1c(=O)n(C)c(=O)n2C` (stereo not drawn): “inactive”.
For the molecule `Clc1ccc2c(c1)CCc1cccnc1C2=C1CCNCC1`, the Potency entry is “inactive”.
The same measure, in the same setting: under `COc1ccc2c(c1OC)C(=O)O[C@@H]2[C@H]1c2c(cc3c(c2OC)OCO3)CCN1C` stands “inactive”.
Same read-out and setting: under `CN1CCOC(c2ccccc2)c2ccccc2C1` (stereo not drawn) stands “inactive”; under `CCc1ccc(C(=O)C(C)CN2CCCCC2)cc1` (stereo not drawn), “inactive”.
For `Cc1nc2sccn2c(=O)c1CCN1CCC(=C(c2ccc(F)cc2)c2ccc(F)cc2)CC1`, the Potency entry was “inactive”.
For `Cc1ccc(Cl)c(OCC(O)CNC(C)(C)C)c1` (stereo not drawn), the Potency result was “inactive”.

A further assay is described as follows: qHTS for Inhibitors of the Functional Ribonucleoprotein Complex (vRNP) of Lassa (LASV) Arenavirus: Viability assay - alamar blue signal for LASV Primary Screen (AID 1347083). Further: nearly all actives have a fitted effect of over 80% in size. Conditions: cell viability, alamar blue fluorescence (LASV minigenome counter-screen); series mostly up to 57.5 µM.
Consider `Cc1cccc(C)c1NC(=O)C(C)N` (stereo not drawn), for which the Potency result was “inactive”.
The same measure, in the same setting: next, `C#C[C@]1(OC(C)=O)CC[C@H]2[C@@H]3CCC4=C/C(=N/O)CC[C@@H]4[C@H]3CC[C@@]21CC`: “inactive”; `Oc1ccc(O)cc1`: “inactive”; `CC(C)c1cc2c(cc1S(=O)(=O)O)[C@@]1(C)CCC[C@@](C)(C(=O)O)[C@@H]1CC2`: “inactive”.
On the same count and under the same terms, next, `O=C(O)c1ccccc1Nc1cc(Cl)ccc1C(=O)O`: “inactive”; `CCN(CC)CCOc1ccc(Cc2ccccc2)cc1`: “inactive”; `CN1CC(=O)N2[C@H](c3ccc4c(c3)OCO4)c3[nH]c4ccccc4c3C[C@@H]2C1=O`: “inactive”.
For `CCCCCCCC/C=C\CCCCCCCCN`, the Potency entry was “inactive”.
Take `CCC(CC)(CC(=O)Nc1cccc(/C=C/c2nc(C3CCC3)cs2)c1)C(=O)O`: the Potency result was “inactive”.
Same read-out and setting: under `C#CCN(C)Cc1ccccc1` stands “inactive”; under `c1ccc(CCNc2nc(-c3ccccc3)cs2)cc1`, “inactive”.
On the same count and under the same terms, next, `Cc1ccc(/C(=C\CN2CCCC2)c2ccccn2)cc1`: “inactive”; `CCCCOC(=O)CCCCCCCCC(=O)OCCCC`: “inactive”; `Oc1cc(O)c2c(c1)O[C@H](c1ccc(O)c(O)c1)[C@H](O)C2`: “inactive”.
Still for that read-out and setting: under `Cc1cccc(OCC(O)CNC(C)(C)C)c1C` (stereo not drawn) stands “inactive”; under `O=C(c1ccc(F)cc1)C1CCN(CCn2c(=S)[nH]c3ccccc3c2=O)CC1`, “inactive”; under `C[N+](C)(C)CCOC(=O)CCC(=O)OCC[N+](C)(C)C`, “inactive”.
Regarding `C[C@@H]1CCC[C@H](C)N1CCCC(O)(c1ccccc1)c1ccccn1` (stereo partly drawn), the Potency entry is “inactive”.
Turning to `Nc1ccc2c(c1)CN1C(=O)c3ccccc3C1=N2`, the Potency entry is “inactive”.
On the same count and under the same terms, under `C/C=C(/C(=C/C)c1ccc(O)cc1)c1ccc(O)cc1` stands “inactive”; under `N[C@H](C(=O)O)c1ccc(O)cc1`, “inactive”.
Still for that read-out and setting: under `N/C(=N\N=C\c1ccc(Cl)cc1)N/N=C/c1ccc(Cl)cc1` stands “inactive”.
Turning to `CCCCCCCCCCCCCCCCCCOCC(O)CO` (stereo not drawn), the Potency result is “inactive”.
The same measure, in the same setting: next, `O=C(O)CP(=O)(O)O`: “inactive”.
For `C=CCc1cc(OC)c(O)c(C(=O)NCCO)c1`, the Potency result was “inactive”.
Still for that read-out and setting: next, `C/C=C(/C(=C/C)c1ccc(OC(C)=O)cc1)c1ccc(OC(C)=O)cc1`: “inactive”.
Still for that read-out and setting: next, `CN(C)c1ccc(C(=C2C=CC(=[N+](C)C)C=C2)c2ccc(N(C)C)cc2)cc1`: 3850 nM (active); `C[C@H]1C[C@H]2[C@@H]3CCC4=CC(=O)C=C[C@]4(C)[C@H]3C(=O)C[C@]2(C)[C@@]1(O)C(=O)CO`: “inactive”.
Still for that read-out and setting: next, `O=C(CCNNC(=O)c1ccncc1)NCc1ccccc1`: “inactive”; `NC(N)=NC(=O)c1nc(Cl)c(N)nc1N`: “inactive”.
On to `CCOC(=O)[C@H](CCc1ccccc1)N[C@@H](C)C(=O)N1C(=O)N(C)C[C@H]1C(=O)O`, for which the Potency entry is “inactive”.
For `CCCCCCc1ccc(O)cc1O`, the Potency entry is “inactive”.
Still for that read-out and setting: under `CC(O)Cn1cnc2c1c(=O)n(C)c(=O)n2C` (stereo not drawn) stands “inactive”; under `Clc1ccc2c(c1)CCc1cccnc1C2=C1CCNCC1`, “inactive”.
The same measure, in the same setting: next, `COc1ccc2c(c1OC)C(=O)O[C@@H]2[C@H]1c2c(cc3c(c2OC)OCO3)CCN1C`: “inactive”.
The same measure, in the same setting: under `CN1CCOC(c2ccccc2)c2ccccc2C1` (stereo not drawn) stands “inactive”; under `CCc1ccc(C(=O)C(C)CN2CCCCC2)cc1` (stereo not drawn), “inactive”.
Regarding `Cc1nc2sccn2c(=O)c1CCN1CCC(=C(c2ccc(F)cc2)c2ccc(F)cc2)CC1`, the Potency result was “inactive”.
Still for that read-out and setting: under `Cc1ccc(Cl)c(OCC(O)CNC(C)(C)C)c1` (stereo not drawn) stands “inactive”.
